# Reference: PubChem BioAssay AID1259370 (Center for Chemical Genomics, University of Michigan, 2018)
# Among all 94,000 compounds or so, about 680 (0.72%) were called active. The sample holds actives, similar compounds and a random draw of the others, so the mix is not that of the screen. Rule as the data show it: active = z-score above about 3.2; inactive = the rest.
# Target: M-phase inducer phosphatase 2 (Homo sapiens) + Cyclin-dependent kinase 2 (Homo sapiens) + Cyclin-A2 (Homo sapiens) (UniProt P30305+P24941+P20248)
# Experiment: primary biochemical HTRF screen for blockers of M-phase inducer phosphatase 2 binding to CDK2/cyclin A (AID 1259370)
# Conditions: HTRF CDC25B-CDK2/CyclinA binding, anti-His/anti-Flag; stronger effect = higher value
row,Structure (SMILES),z-score
1,CCOC(=O)c1c(C)n(C)c2cc3c(cc12)OC(=O)C3(O)C(F)(F)F (stereo unspecified),-2.18 (inactive)
2,CC1=C(c2cccc(Br)c2)S(=O)(=O)N=C1Nc1ccccc1C,-2.29 (inactive)
3,COC(=O)c1ccc2snnc2c1,-0.98 (inactive)
4,Cc1nc2ccccc2nc1NO,1.05 (inactive)
5,O=C1c2cccnc2C(=O)N1c1ccc(-c2nc3ccccc3o2)cc1,1.03 (inactive)
6,Cc1ccc(S(=O)(=O)c2nc(S(=O)(=O)c3ccccc3)sc2NCc2ccccn2)cc1,0.49 (inactive)
7,Cc1ccccc1-c1noc(CSc2nnc(-c3ccncc3)n2-c2ccccc2)n1,-0.18 (inactive)
8,CCOC(=O)c1sc2nc3c(c(-c4ccco4)c2c1N)CCC3,-2.78 (inactive)
9,CCOc1ccc(N2CSC3=C(C#N)C(c4ccc(SC)cc4)CC(=O)N3C2)cc1 (stereo unspecified),6.74 (active)
10,CCOC(=O)c1c(N)sc2c1CCN(C(C)=O)C2,-2.08 (inactive)
11,CC(C)n1c(=O)c2c3c(sc2n(Cc2ccccc2)c1=O)COC(C)(C)C3,-1.8 (inactive)
12,Cn1c(=O)c2c(c3ccccc31)OC(=O)CC2c1ccc(Br)cc1 (stereo unspecified),-0.71 (inactive)
13,COc1cc(C2CC(=O)Nc3c2cc(Br)c2ccccc32)ccc1O (stereo unspecified),-0.73 (inactive)
14,CCOc1ccc(C2CC(=O)N3CN(c4ccc(OC)cc4OC)CSC3=C2C#N)cc1OC (stereo unspecified),3.34 (active)
15,Cc1ccccc1NC(=O)NCc1ccco1,-0.44 (inactive)
16,Cc1ccc(Cn2c(=O)c(C#N)cc3c(=O)n4ccccc4nc32)cc1,-2.86 (inactive)
17,CC(C)CNc1cc(N2CCN(C)CC2)c2noc3c2c1C(=O)c1ccccc1-3,-2.89 (inactive)
18,COc1ccc(OC)c(C2CC(=O)N3CN(Cc4ccco4)CSC3=C2C#N)c1 (stereo unspecified),-3.58 (inactive)
19,CC1=C(C(=O)OCC2CCCO2)C(c2cccc(Cl)c2)C2=C(CC(c3cccs3)CC2=O)N1 (stereo unspecified),-0.95 (inactive)
20,COc1ccccc1N1C(=O)C2C(c3ccccc3C)OC3(C(=O)c4ccccc4C3=O)C2C1=O (stereo unspecified),0.1 (inactive)
21,CCOC(=O)C1=C(C)NC2=C(C(=O)c3ccccc32)C1c1ccc(OC(=O)c2ccccc2)cc1 (stereo unspecified),11.9 (active)
